“And” between values parts separate entries of the source, which are not always exact repeats. Equal values may be shown once. Records with an inconclusive call do not appear. The source made the active and inactive calls. Calls come from the whole dose curve; as a rule, active = well fitted cell-killing curve with a large enough effect in the repeat runs; inconclusive = weak or mixed curves, or effect the other way; inactive = flat fitted curve, though single readings scatter.
Assay: cAMP Responsive Elements (CRE) small molecule antagonists, cell-based qHTS assay: qHTS cell viability counter screen (AID 2060913); note: nearly all actives have a fitted effect of over 40% in size
Settings: CRE-bla HEK293T viability, CellTiter-Glo luminescence, 5 h; series mostly up to 92.4 µM; viability change, negative = cytotoxic: at the top concentration
Method in brief: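 Cytotoxicity counter screen multiplexed with the CRE-bla antagonist read: HEK293T cells in DMEM with dialyzed FBS and 25 mM HEPES were treated 3 hrs under 0.25 uM final NKH477, then viability measured by CellTiter-Glo luminescence.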
For `Oc1cccc2cccnc12`, the Potency was “inactive”.
In the case of `N#Cc1c(Cl)cccc1Cl`, the “viability change, negative = cytotoxic” value is reported as -3.24% (inactive).
For `CC(C)(c1ccccc1)c1ccc(O)c(C(C)(C)c2ccccc2)c1`, the Potency was 42.9 µM (active) and 54.5 µM (active).
With `CCOP(OCC)OCC` the Potency was “inactive”.
For `CCCCNC(=O)OCC#CI`, the “viability change, negative = cytotoxic” value was -12.8% (inactive).
For `Clc1cc(Cl)c(Cl)c(Cl)c1`, the “viability change, negative = cytotoxic” value was 7.45% (inactive).
For `O=C(CCl)c1ccc(Cl)cc1Cl`, the Potency was “inactive”.
With `CCC(Cl)[N+](=O)[O-]` (stereo not given) the “viability change, negative = cytotoxic” value was 1.3% (inactive).
In the case of `O=Cc1ccco1`, the Potency is reported as “inactive”.
For `Oc1ccccc1Cl`, the Potency was “inactive”.
For `CS(=O)(=O)c1ccc(C(=O)C2C(=O)CCCC2=O)c(Cl)c1COCC(F)(F)F`, the “viability change, negative = cytotoxic” value was 10.1% (inactive).
For `CCOP(=O)(OCC)OCC`, the “viability change, negative = cytotoxic” value was -0.435% (inactive).
For `ClC(Cl)C(Cl)(Cl)Cl`, the “viability change, negative = cytotoxic” value was -3.89% (inactive).
For `CCCCP(CCCC)CCCC`, the “viability change, negative = cytotoxic” value was -6.44% (inactive).
For `CCCCC(CC)COC(=O)Cl` (stereo not given), the Potency was “inactive”.
In the case of `CC1(C)CON(Cc2ccccc2Cl)C1=O`, the “viability change, negative = cytotoxic” value is reported as 0.194% (inactive).
In the case of `CCCCC(C#N)(Cn1cncn1)c1ccc(Cl)cc1` (stereo not given), the Potency is reported as “inactive”.
In the case of `C[C@]12CC[C@H]3[C@@H](CC=C4C[C@@H](O)CC[C@@]43C)[C@@H]1CC[C@@H]2O`, the “viability change, negative = cytotoxic” value is reported as 2.47% [at 42.5 µM] (inactive).
For `CC#Cc1cc(C)nc(Nc2ccccc2)n1`, the “viability change, negative = cytotoxic” value was -0.342% (inactive).
In the case of `CC(C)[C@]12CC(=O)[C@H](C)[C@H]1C2`, the “viability change, negative = cytotoxic” value is reported as -2.47% (inactive).
With `CCC(C)c1cc([N+](=O)[O-])cc([N+](=O)[O-])c1O` (stereo not given) the “viability change, negative = cytotoxic” value was 12.9% (inactive).
With `O=C(O)CF` the Potency was “inactive”.
With `CS(=O)(=O)Cl` the “viability change, negative = cytotoxic” value was 0.985% (inactive).
In the case of `C/C(=C\c1ccccc1)[N+](=O)[O-]`, the “viability change, negative = cytotoxic” value is reported as 5.08% (inactive).
With `CC(C)=CC1C(C(=O)OC(C#N)c2cccc(Oc3ccccc3)c2)C1(C)C` (stereo not given) the “viability change, negative = cytotoxic” value was -6.49% (inactive).
In the case of `Nc1ccccc1Cl`, the “viability change, negative = cytotoxic” value is reported as 1.41% (inactive).
In the case of `c1cncc([C@@H]2CCCCN2)c1`, the “viability change, negative = cytotoxic” value is reported as -6.27% (inactive).
For `O=[N+]([O-])O.O=[N+]([O-])O.[Cd]`, the “viability change, negative = cytotoxic” value was -19% (inactive).
With `CCCCCCCCc1ccc(O)cc1` the “viability change, negative = cytotoxic” value was -6.93% (inactive).
For `CC(=O)[O-].CC(=O)[O-].CC(=O)[O-].[Sb+3]`, the viability change, negative = cytotoxic was 0.272% [at 3.27 µM] (inactive).
For `O=S(=O)(Cl)c1ccccc1`, the “viability change, negative = cytotoxic” value was 0.933% (inactive).
In the case of `O=[N+]([O-])c1cccc2cccnc12`, the “viability change, negative = cytotoxic” value is reported as 4.85% (inactive).
For `CNC(=O)NC(O)C(Cl)(Cl)Cl` (stereo not given), the “viability change, negative = cytotoxic” value was -0.0939% [at 42.5 µM] (inactive).
In the case of `OC(O)C(Cl)(Cl)Cl`, the Potency is reported as “inactive”.
In the case of `O=c1c(C2CC(c3ccc(-c4ccc(Br)cc4)cc3)Cc3ccccc32)c(O)sc2ccccc12` (stereo not given), the “viability change, negative = cytotoxic” value is reported as 2.62% [at 42.5 µM] (inactive).
With `O=C(O)C1C2CCC(O2)C1C(=O)O` (stereo not given) the Potency was “inactive”.
For `ClCc1ccc(Cl)cc1Cl`, the “viability change, negative = cytotoxic” value was 10.5% (inactive).
For `O=C(O)CCCCCCNC1c2ccccc2CCc2ccccc21`, the “viability change, negative = cytotoxic” value was 0.485% [at 42.5 µM] (inactive).
With `ClCc1cccnc1` the “viability change, negative = cytotoxic” value was 1.86% (inactive).
For `[Cl][Hg][c]1ccccc1`, the Potency was 19.3 µM (active).

Source: PubChem BioAssay (Tox21)
% is set by controls: 0 for no effect and ±100 for the full control effect; potency is the fitted concentration of half-maximal effect.
